Source: PubChem BioAssay AID1851 (National Center for Advancing Translational Sciences (NCATS), 2009)
Values joined by “and” are separate entries in the source; they are usually repeats but may differ in a detail not shown here. Identical values can stand only once. The whole screen tested about 16,000 compounds, of which about 5,700 (36%) were called active. Inconclusive results (about 24%) are left out. Calls come from the whole dose curve; as a rule, active = well fitted curve in the direction sought with a large enough effect; inconclusive = small, poorly fitted or top-dose-only effect, or effect the other way; inactive = no such curve, though single readings can be large or run the other way. The list shows a part of the results.
% is set by controls: 0 for no effect and ±100 for the full control effect.

The compounds below were run against Cytochrome P450 1A2 (Homo sapiens) (UniProt P05177) (assay: Cytochrome panel assay with activity outcomes). Details: recombinant CYP, pro-luciferin dealkylation, luminescence, p450-cyp1a2; series mostly up to 57.1 µM.
Sequence of Cytochrome P450 1A2 (Homo sapiens) (P05177 whole entry, looked up): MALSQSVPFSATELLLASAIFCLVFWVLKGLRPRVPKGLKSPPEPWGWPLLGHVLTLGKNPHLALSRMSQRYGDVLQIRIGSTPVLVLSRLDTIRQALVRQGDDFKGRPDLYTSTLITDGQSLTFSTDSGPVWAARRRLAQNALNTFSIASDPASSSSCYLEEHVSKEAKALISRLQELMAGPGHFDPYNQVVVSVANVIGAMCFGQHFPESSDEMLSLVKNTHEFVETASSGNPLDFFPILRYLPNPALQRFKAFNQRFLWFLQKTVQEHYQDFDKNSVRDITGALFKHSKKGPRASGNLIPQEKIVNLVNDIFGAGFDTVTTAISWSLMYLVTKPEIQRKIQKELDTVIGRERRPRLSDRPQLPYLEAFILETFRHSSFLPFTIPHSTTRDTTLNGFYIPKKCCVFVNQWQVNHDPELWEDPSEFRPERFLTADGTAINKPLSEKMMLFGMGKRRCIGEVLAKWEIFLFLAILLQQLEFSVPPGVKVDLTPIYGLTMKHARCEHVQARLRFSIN
`Cn1c(=O)[nH]c(=O)c2c1nc(CN(Cc1ccccc1)Cc1ccccc1)n2CCN1CCOCC1` was tested, and the AC50 was “inactive”.
In the case of `Cc1ccc(NC(=S)Nc2nc(CC(=O)Nc3ccccc3)cs2)cc1`, the AC50 is reported as 2240 nM (active).
With `CO[C@H]1COC(=O)[C@H]2CCCN2C(=O)[C@@H](C)COC(=O)C/C=C\[C@@H]1C` the activity, negative = inhibition was -1.05% [at 11.4 µM] (inactive).
For `CC(C)CN=C(N)N=C(N)N`, the activity, negative = inhibition was -9.85% [at 11.4 µM] (inactive).
For `O=S1(=O)[C@H]([C@H]2CC3c4ccccc4C2c2ccccc23)[C@@H](N2CCCCC2)[C@@H]1c1ccccc1`, the activity, negative = inhibition was 1.63% [at 2.29 µM] (inactive).
`Cc1cccc(CNc2ncncc2-c2cccc(C#N)c2)c1` was tested, and the AC50 was 2510 nM (active).
With `COC(=O)[C@H](N)Cc1ccc(Cl)cc1` the AC50 was 3160 nM (active).
In the case of `CC(=O)N[C@@H]1CONC1=O`, the activity, negative = inhibition is reported as -16.9% [at 11.4 µM] (inactive).
`O=c1c(CCc2ccccc2)nc2cncnc2n1Cc1ccc(F)cc1` was tested, and the AC50 was 10000 nM (active).
For `CN(C)c1ncc2nc(CCc3ccccc3)c(=O)n(Cc3ccc(F)cc3)c2n1`, the AC50 was 10000 nM (active).
In the case of `S=C(S)NCCCn1ccnc1`, the AC50 is reported as 3160 nM (active).
For `C[N+]1(C)CCC[C@@H](OC(=O)C(O)(c2ccccc2)c2ccccc2)C1`, the activity, negative = inhibition was -8.79% [at 25.6 µM] (inactive).
For `CC(C)CO/N=C1/[C@H]2O[C@@H]2[C@@H](O)[C@H]2[C@H]1CCn1c(=O)n(-c3ccccc3)c(=O)n12`, the activity, negative = inhibition was -6.37% [at 11.4 µM] (inactive).
`Cn1c(=O)c(-c2cc(F)cc(F)c2)nc2cncnc21` was tested, and the AC50 was 631 nM (active).
`CCOC(=O)CSC1=NC(=O)/C(=C\c2ccc(OC(C)=O)cc2)S1` was tested, and the AC50 was 25100 nM (active).
For `COc1ccc(C(C(=O)Nc2ccc(F)cc2)N(C(=O)Cn2nnc3ccccc32)C2CC2)cc1` (stereo unspecified), the AC50 was “inactive”.
In the case of `NCCS`, the AC50 is reported as “inactive”.
`C/C(CC(=O)NCc1ccco1)=N\NC(=O)Cc1ccccc1` was tested, and the AC50 was “inactive”.
For `COc1ccc(NC(=O)C2CC(=O)NC3=C2C(=O)CC(C)(C)C3)cc1` (stereo unspecified), the AC50 was “inactive”.
With `COc1ccc(C[C@@](C)(N)C(=O)O)cc1OC` the activity, negative = inhibition was -5.47% [at 25.6 µM] (inactive).
For `C[C@]12CC[C@H]3c4ccc(O)cc4CC[C@@H]3[C@H]1CC[C@@H]2OC(=O)CCC1CCCC1`, the activity, negative = inhibition was -12.2% [at 11.4 µM] (inactive).
`Cc1cnc(CNc2cc(-c3ccccc3C)ncn2)cn1` was tested, and the AC50 was 12600 nM (active).
With `CN(C)c1ncc2nc(CCc3ccccc3)c(=O)n(Cc3cccs3)c2n1` the AC50 was 1580 nM (active).
In the case of `CC(=O)O[C@]1(C(C)=O)CC[C@@H]2[C@@H]3C=C(Cl)C4=CC(=O)[C@H]5C[C@@H]5[C@]4(C)[C@H]3CC[C@]21C`, the AC50 is reported as “inactive”.
In the case of `C=CC[n+]1c(-c2ccc(C)cc2)csc1NNC(=O)Nc1ccccc1`, the AC50 is reported as 10000 nM (active).
`COc1ccc(-c2nc3c([nH]2)c(=O)n(C)c(=O)n3C)c(OC)c1` was tested, and the AC50 was 2000 nM (active).
With `COCC(=O)N1CCC[C@@]2(CCN(C(=O)Nc3ccc(OC)cc3)C2)C1` the AC50 was “inactive”.
In the case of `Cc1ccnc2nc(C(=O)OCC(=O)Nc3ccc4c(c3)OC(F)(F)O4)nn12`, the AC50 is reported as 8910 nM (active).
For `Nc1ncnc2c1ncn2[C@H]1O[C@@H](CO)[C@@H](O)[C@H]1N`, the activity, negative = inhibition was -8.67% [at 11.4 µM] (inactive).
In the case of `Cc1ccc(C(=O)C2CCNCC2)cc1`, the AC50 is reported as “inactive”.
`Cc1cc(=O)c2c(O)c(O)ccc2o1` was tested, and the AC50 was 12600 nM (active).
`CCN1CCN(CCCNC(=O)C(NC(=O)C2CCC(C)CC2)C(C)C)CC1` (stereo unspecified) was tested, and the AC50 was “inactive”.
For `Oc1cc(O)c2c(c1)O[C@@H](c1ccc(O)c(O)c1)[C@H](O[C@@]1(c3cc(O)c(O)c(O)c3)Oc3cc(O)cc(O)c3[C@H](O)[C@@H]1O)C2`, the activity, negative = inhibition was -13.3% [at 11.4 µM] (inactive).
For `CN(C)c1ncc2nc(CCc3ccccc3)c(=O)n(CCc3ccccc3)c2n1`, the AC50 was 6310 nM (active).
In the case of `Cc1ccc(C)n1CCN1CCN(CC(=O)Nc2cc(C(F)(F)F)ccc2Cl)CC1`, the AC50 is reported as 25100 nM (active).
With `CN(C)c1ncc2ncc(=O)n(CCc3ccccc3)c2n1` the AC50 was 794 nM (active).
For `O=C(NC1CCCC1)c1cnn2c(C(F)(F)F)cc(-c3ccco3)nc12`, the AC50 was 2240 nM (active).
`CN(C)c1ncc2nc(-c3ccccc3)c(=O)n(CCc3ccccc3)c2n1` was tested, and the AC50 was 20000 nM (active).
With `COCCn1c(=O)c(CCc2ccccc2)nc2cnc(N(C)C)nc21` the AC50 was 1260 nM (active).
With `O=C(c1ccccc1)c1nn(-c2ccccc2)c(=O)cc1C(F)(F)F` the AC50 was 501 nM (active).
For `CC[C@]1(c2ncc[nH]2)Cc2ccccc2O1`, the AC50 was “inactive”.
In the case of `C[C@@H](c1ccccc1)N1C(=O)[C@H]2[C@@H]3[C@H](O)[C@H](O)CC(=O)[C@H]3CC[C@H]2C1=O`, the activity, negative = inhibition is reported as 6.67% [at 11.4 µM] (inactive) and -2.18% [at 11.4 µM] (inactive).
For `CCc1nc(SCC(=O)c2ccc(Cl)s2)c2oc3ccccc3c2n1`, the AC50 was 251 nM (active).
In the case of `O=C(Nc1ccc(S(=O)(=O)N2CCCCC2)cc1)c1ccc(CN2CCc3ccccc3C2)cc1`, the AC50 is reported as “inactive”.
`O=C(O)[C@@H](Cc1c[nH]c2ccccc12)C(=O)NO` was tested, and the activity, negative = inhibition was -20.4% [at 11.4 µM] (inactive).
`O=C(O)Cc1cc(Cl)ccc1O` was tested, and the activity, negative = inhibition was -16.6% [at 11.4 µM] (inactive).
With `NC(N)=N[C@H](CCC(=O)O)C(=O)O` the AC50 was “inactive”.
With `CCn1cc(C(=O)O)c(=O)c2cc(F)c(N3CCNCC3)nc21` the AC50 was “inactive”.
In the case of `C[C@@H]1O[C@H](O[C@@H]2[C@H](C)O[C@H](O[C@@H]3[C@H](C)O[C@H](O[C@H]4CC[C@]5(C)[C@@H](CC[C@@H]6[C@H]5C[C@@H](O)[C@]5(C)[C@@H](C7=CC(=O)OC7)CC[C@]65O)C4)C[C@@H]3O)C[C@@H]2O)C[C@H](O)[C@@H]1O`, the AC50 is reported as “inactive”.
`COc1cccc(Cn2c(=O)cnc3cnc(N(C)C)nc32)c1` was tested, and the AC50 was 6310 nM (active).
For `CC(=O)N(CC(O)CN(C(C)=O)c1c(I)c(C(=O)NC[C@@H](O)CO)c(I)c(C(=O)NC[C@@H](O)CO)c1I)c1c(I)c(C(=O)NC[C@@H](O)CO)c(I)c(C(=O)NC[C@@H](O)CO)c1I`, the AC50 was “inactive”.
With `CC(=O)Nc1ccc(S(=O)(=O)NCC2CCC(C(=O)NCCC(C)C)CC2)cc1` (stereo unspecified) the AC50 was “inactive”.
In the case of `Cc1cnc(CNc2cc(-c3ccccc3Cl)ncn2)cn1`, the AC50 is reported as 15800 nM (active).
In the case of `O=C(COc1ccc(Br)cc1)N1CCC(c2ccccc2)C1` (stereo unspecified), the AC50 is reported as 3160 nM (active).
In the case of `CC1CCN(CC[C@@H]2CCCN2S(=O)(=O)c2cccc(O)c2)CC1`, the AC50 is reported as “inactive”.
With `CN(C)c1ncc2nc(CCc3ccccc3)c(=O)n(-c3ccccc3)c2n1` the AC50 was 794 nM (active).
With `CCC/C=C(\CCC)C(NS(=O)(=O)c1ccc(C(F)(F)F)cc1)c1ccc(-c2ccccc2)cc1` (stereo unspecified) the AC50 was “inactive”.
With `CCOC(=O)CCN1C(=O)[C@H]2[C@@H]3[C@H](O)C=CC(=O)[C@H]3CC[C@H]2C1=O` the activity, negative = inhibition was -6.05% [at 11.4 µM] (inactive).
For `Clc1ccc(-n2nnnc2CN2CCOCC2)cc1`, the AC50 was 7080 nM (active).
In the case of `COc1cccc(Cn2c(=O)c(CCc3ccccc3)nc3cnc(N(C)C)nc32)c1`, the AC50 is reported as 15800 nM (active).
In the case of `CN(C)c1ncc2nc(-c3ccccc3)c(=O)n(CCC#N)c2n1`, the AC50 is reported as 1580 nM (active).
For `COC(=O)CCCC(=O)O`, the activity, negative = inhibition was -7.34% [at 2.29 µM] (inactive).
For `Cc1c2c(nc3ccccc13)-c1cccc(=O)n1C2`, the AC50 was 100 nM (active).
With `O=C1CC(c2ccccc2)Cc2nc(N3CCc4ccccc4C3)ncc21` (stereo unspecified) the AC50 was 3550 nM (active).
For `COc1cccc([C@@H]2Oc3ccc(Br)cc3C(=O)[C@H]2O)c1`, the activity, negative = inhibition was -3.35% [at 11.4 µM] (inactive).
For `COc1ccc(CCn2c(C)cc(C(=O)CSc3nc(N)cc(=O)[nH]3)c2C)cc1`, the AC50 was “inactive”.
In the case of `COCCn1c(=O)cnc2cnc(Nc3cccc(OC)c3)nc21`, the AC50 is reported as 794 nM (active).
For `CN(C)c1oc(-c2ccccc2)nc1C#N`, the AC50 was 3160 nM (active).
With `C[C@@]12C=CC(=O)C=C1CC[C@@H]1[C@@H]2[C@H](O)C[C@]2(C)[C@@H]1CC[C@]2(O)C(=O)CO` the activity, negative = inhibition was -4.7% [at 25.6 µM] (inactive).
With `COC(=O)[C@@]1(Cc2ccc(F)cc2)[C@H]2c3cc(C(=O)N4CCCC4)n(Cc4ccc(C)c(F)c4F)c3C[C@H]2CN1C(=O)c1ccccc1` the AC50 was “inactive”.
`CCCN1CCN(CCCNC(=O)Cn2nc(-c3ccc(C)cc3)ccc2=O)CC1` was tested, and the AC50 was “inactive”.
`CN(C)c1ncc2nc(CCc3ccccc3)c(=O)n(CCC#N)c2n1` was tested, and the AC50 was 2000 nM (active).
With `CSc1nc(O)c(Cc2ccccc2)c(=O)[nH]1` the AC50 was “inactive”.
For `COC(=O)N/N=C\C=C\c1ccc2c(c1)OCO2`, the AC50 was “inactive”.
In the case of `OC[C@@H]1O[C@@H](n2cnc3c(NC4CCCCC4)ncnc32)[C@@H](O)[C@H]1O`, the AC50 is reported as “inactive”.
`O=S(=O)(O)c1ccc(N=Nc2ccccc2)cc1` was tested, and the activity, negative = inhibition was -5.18% [at 11.4 µM] (inactive).
`O=C(/C=C\c1ccc(O)c(O)c1)OCCc1ccccc1` was tested, and the AC50 was 1000 nM (active).
With `N#Cc1cccc(NC(=O)N2CCC3(CC2)CCN(C(=O)c2ccco2)CC3)c1` the AC50 was “inactive”.
For `CO[C@H]1COC(=O)CCC[C@H](C)[C@@H](OC)COC(=O)C/C=C\[C@@H]1C`, the activity, negative = inhibition was -4.49% [at 11.4 µM] (inactive).
For `CC(=O)C[C@H](c1ccc([N+](=O)[O-])cc1)c1c(O)c2ccccc2oc1=O`, the AC50 was “inactive”.
For `COc1cc(NC(=O)COC(=O)c2nc3nc(C)cc(C)n3n2)cc(OC)c1`, the AC50 was 14100 nM (active).
With `CCOC(=O)Nc1ccc(C(=O)Oc2ccccc2)c(O)c1` the AC50 was 3160 nM (active).
In the case of `Cc1nc2cnc(N(C)C)nc2n(CCc2ccccc2)c1=O`, the AC50 is reported as 1260 nM (active).
With `COc1ccccc1-c1cc(NCc2cnc(C)cn2)ncn1` the AC50 was 12600 nM (active).
With `O=C(NCCC[N+]1=CC=N[C@H]1c1ccccc1)N1CCCc2nc(-c3ccc(Br)cc3)ccc21` the activity, negative = inhibition was 7.37% [at 11.4 µM] (inactive).
With `C/C=C\C[C@H](C)[C@H](O)[C@H]1C(=O)N[C@@H](CC)C(=O)N(C)CC(=O)N(C)[C@@H](CC(C)C)C(=O)N[C@@H](C(C)C)C(=O)N(C)[C@@H](CC(C)C)C(=O)N[C@@H](C)C(=O)N[C@@H](C)C(=O)N(C)[C@@H](CC(C)C)C(=O)N(C)[C@@H](CC(C)C)C(=O)N(C)[C@@H](C(C)C)C(=O)N1C` the AC50 was “inactive”.
